Sampled rows, rich in hits. Any-hit rate of the full collection: about 3.5%.
TEAD-YAP block: TEAD-YAP interaction inhibition; inhibition, % at 9.12 µM; HEK-TIYL cells, TEAD-Gal4/YAP UAS-luciferase luminescence; 640,000 tested, 1.4% active; in the data active = inhibition above about 32%
GPR151 ag: activators of human GPR151. Q8TDV0. PathHunter beta-arrestin GPR151 cells, luminescence. activation, % at 11.2 µM. 650,000 tested, 1% active. AID 1508602; in the data active = activation above about 4.9%
FBW7 act: human FBW7 E3 ligase activation, primary screen | AlphaScreen FBW7–phospho-cyclin E peptide binding, activator screen | normalized activity (activation), % at 26.1 µM | 650,000 tested, 0.13% active; in the data active = normalized activity above about 1.9%;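 also: purified mutant Fbw7 with reduced substrate affinity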
MITF primary: inhibitors of human MITF. 650,000 tested, 0.91% active. O75030. inhibition, % at 2.6 µM. AlphaScreen MITF homodimerization, bead proximity signal. AID 1259374; in the data active = inhibition above about 50%
GPR151 conf act: confirmation of human GPR151 activators; shares compounds with GPR151 ag; GPR151 PathHunter beta-arrestin cells, luminescence, 90 min; % of EA-reagent control over plate median; activation, % at 11.2 µM; 6,700 tested, under 10 active;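 active = mean percent activation across replicates above the confirmation screen cutoff of 4.91%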
GPR119 counter: counter-screen for GPR151 activators: effect on human GPR119 | shares compounds with GPR151 ag | GPR119 PathHunter beta-arrestin cells, luminescence, 90 min; 0 = compound-well median, 100 = enzyme-acceptor control | 6,700 tested, 0.3% active | AID 1508611 | activation, % at 11.2 µM;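 active = mean percent activation in the counterscreen above 29.09%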;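 also: counterscreen on off-target GPR119 to flag nonselective hits from the GPR151 activator screen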
Target sequence (Q8TDV5 whole entry, looked up): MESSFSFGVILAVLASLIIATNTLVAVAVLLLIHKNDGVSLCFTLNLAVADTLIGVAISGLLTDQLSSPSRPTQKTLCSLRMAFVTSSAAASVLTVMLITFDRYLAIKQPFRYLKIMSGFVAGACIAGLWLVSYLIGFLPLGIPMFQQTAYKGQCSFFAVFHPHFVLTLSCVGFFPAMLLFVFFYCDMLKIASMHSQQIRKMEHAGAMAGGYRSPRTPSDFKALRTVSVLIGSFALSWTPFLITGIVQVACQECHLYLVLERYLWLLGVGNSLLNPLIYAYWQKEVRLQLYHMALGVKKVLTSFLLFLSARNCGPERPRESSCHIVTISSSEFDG
Hits are given with their value.

What do the screens show for `CCOc1ccc(C(=O)Nc2nnc(S(=O)(=O)N3CCCCC3)s2)cc1`?
TEAD-YAP block: inactive; GPR151 ag: 5.0; FBW7 act: inactive; MITF primary: inactive; GPR151 conf act: inactive; GPR119 counter: inactive

Results for COc1ccc2nc(NC(=O)/C=C/c3ccccc3OC)sc2c1 ?
TEAD-YAP block: inactive; GPR151 ag: inactive; FBW7 act: inactive; MITF primary: inactive

Results for CN(Cc1ccc(C(=O)NC23CC4CC(CC(C4)C2)C3)c(=O)[nH]1)CC(O)c1ccccc1 (stereo not drawn) ?
TEAD-YAP block: inactive; GPR151 ag: inactive; FBW7 act: inactive; MITF primary: inactive

How did CCOC(=O)N1CCC(n2c(SCc3cc(F)ccc3F)nc3ccccc3c2=O)CC1 do in these assays?
TEAD-YAP block: inactive; GPR151 ag: inactive; FBW7 act: inactive; MITF primary: inactive

Results for Nc1ccc(C(=O)Nc2nc3ccc(C(=O)N4CCOCC4)cc3s2)cc1 ?
TEAD-YAP block: inactive; GPR151 ag: inactive; FBW7 act: inactive; MITF primary: inactive

What do the screens show for `CN(C)CCOC1=Cc2ccccc2Sc2ccc(Cl)cc21`?
GPR151 ag: 5.7; FBW7 act: inactive; MITF primary: inactive; GPR151 conf act: inactive; GPR119 counter: inactive

Results for CC(=O)NC(=C(Cl)Cl)S(=O)(=O)c1ccc(C)cc1 ?
TEAD-YAP block: inactive; GPR151 ag: inactive; FBW7 act: inactive; MITF primary: inactive

How did Cc1nc(-c2c(C(F)(F)F)oc3c(CN(C)C)c(O)ccc3c2=O)cs1 do in these assays?
TEAD-YAP block: inactive; GPR151 ag: 5.1; FBW7 act: inactive; MITF primary: inactive; GPR151 conf act: inactive; GPR119 counter: inactive

What do the screens show for `CC(=O)Nc1nc(-c2ccc(C)cc2C)cs1`?
TEAD-YAP block: inactive; GPR151 ag: inactive; FBW7 act: inactive; MITF primary: inactive

What do the screens show for `CC1CCN(CC(=O)Nc2ccccc2N2CCCCC2)CC1`?
TEAD-YAP block: inactive; GPR151 ag: inactive; FBW7 act: inactive; MITF primary: inactive

What do the screens show for `O=c1[nH]c(Cc2ccccc2)nc2c1C1(CCCCC1)Cc1ccccc1-2`?
TEAD-YAP block: inactive; GPR151 ag: 5.1; FBW7 act: inactive; MITF primary: inactive; GPR151 conf act: inactive; GPR119 counter: inactive

How did Cc1cccc(NC2=NC(=S)N(c3ccc(C)cc3Br)C23CCCCC3)c1 do in these assays?
TEAD-YAP block: inactive; GPR151 ag: inactive; FBW7 act: inactive; MITF primary: inactive

How did Cc1oc(C)c(C(=O)O)c1CSc1ccccc1C(=O)O do in these assays?
TEAD-YAP block: inactive; GPR151 ag: inactive; FBW7 act: inactive; MITF primary: inactive

What do the screens show for `COCCCNC(=S)N1CCCC(c2nc3ccc(C)cc3[nH]2)C1` (stereo not drawn)?
TEAD-YAP block: inactive; GPR151 ag: 5.2; FBW7 act: inactive; MITF primary: inactive; GPR151 conf act: inactive; GPR119 counter: inactive

Results for Cc1ccccc1NC(=O)C(C)(C)N(Cc1ccco1)C(=O)C(C)Oc1cc(Cl)c(Cl)cc1Cl (stereo not drawn) ?
TEAD-YAP block: inactive; GPR151 ag: 5.6; FBW7 act: inactive; MITF primary: inactive; GPR151 conf act: inactive; GPR119 counter: inactive

How did COc1ccc(S(=O)(=O)N2CCN(c3nc4c(OC)ccc(C)c4s3)CC2)cc1 do in these assays?
TEAD-YAP block: inactive; GPR151 ag: inactive; FBW7 act: inactive; MITF primary: inactive

Results for Cc1cccc(N2CCN(S(=O)(=O)c3ccc4c(c3)C(C)(C)C(=O)N4C)CC2)c1C ?
TEAD-YAP block: inactive; GPR151 ag: inactive; FBW7 act: inactive; MITF primary: inactive

How did O=C(CSc1nc(N2CCCCC2)nc(N2CCCCC2)n1)Nc1ccc(F)cc1 do in these assays?
TEAD-YAP block: inactive; GPR151 ag: 9.8; FBW7 act: inactive; MITF primary: inactive; GPR151 conf act: inactive; GPR119 counter: inactive

How did Cc1nc2sccn2c1CN1CCCC(CO)(Cc2cccc(Cl)c2)C1 (stereo not drawn) do in these assays?
TEAD-YAP block: 42; GPR151 ag: 5.0; FBW7 act: inactive; MITF primary: inactive; GPR151 conf act: inactive; GPR119 counter: inactive

What do the screens show for `Cc1ccc(NC(=O)C2CCCC2)c(NC(=O)C2CCCC2)c1`?
TEAD-YAP block: inactive; GPR151 ag: inactive; FBW7 act: inactive; MITF primary: inactive

How did COc1cc(C2NC(=O)c3c(sc4c3CCN(C)C4)N2)ccc1O (stereo not drawn) do in these assays?
TEAD-YAP block: inactive; GPR151 ag: inactive; FBW7 act: inactive; MITF primary: inactive

How did CCOc1cc(CN2CCN(Cc3ccc(F)cc3)CC2)ccc1OC do in these assays?
TEAD-YAP block: inactive; GPR151 ag: inactive; FBW7 act: inactive; MITF primary: inactive

How did CC(=O)Nc1ccc(Sc2nc3ccccc3s2)c(Cl)c1 do in these assays?
TEAD-YAP block: inactive; GPR151 ag: inactive; FBW7 act: inactive; MITF primary: inactive

What do the screens show for `O=C(NCC1CCCO1)C1CCN(C(=O)N2CCOc3ccccc32)CC1` (stereo not drawn)?
TEAD-YAP block: inactive; GPR151 ag: 9.7; FBW7 act: inactive; MITF primary: inactive; GPR151 conf act: inactive; GPR119 counter: inactive

Results for Cc1ccc(NC(=O)CCC(=O)OC2CCC(C(C)(C)C)CC2)cc1 (stereo not drawn) ?
TEAD-YAP block: inactive; GPR151 ag: inactive; FBW7 act: inactive; MITF primary: inactive

Results for COc1cc([N+](=O)[O-])ccc1NC(=O)c1ccco1 ?
TEAD-YAP block: inactive; GPR151 ag: inactive; FBW7 act: inactive; MITF primary: inactive

Results for CC1(C)OC(=O)N2CCN3C(=O)OC(C)(C)C3(C)C(Br)=C21 (stereo not drawn) ?
TEAD-YAP block: inactive; GPR151 ag: 6.0; FBW7 act: inactive; MITF primary: inactive; GPR151 conf act: inactive; GPR119 counter: inactive

How did CC1(C)C(=O)OC(c2ccccc2F)C2(CCCCC2)C1=O (stereo not drawn) do in these assays?
TEAD-YAP block: inactive; GPR151 ag: 5.3; FBW7 act: inactive; MITF primary: inactive; GPR151 conf act: inactive; GPR119 counter: inactive

How did O=C(CN1CCN(S(=O)(=O)c2ccc3c(c2)OCCO3)CC1)c1cccs1 do in these assays?
TEAD-YAP block: inactive; GPR151 ag: 9.7; FBW7 act: inactive; MITF primary: inactive; GPR151 conf act: inactive; GPR119 counter: inactive

How did CCc1ccccc1NC(=O)COc1cc(Cl)ccc1Cl do in these assays?
TEAD-YAP block: inactive; GPR151 ag: inactive; FBW7 act: inactive; MITF primary: inactive

Results for COCC(C)NC(=O)c1ccc(OC2CCN(Cc3ccccn3)CC2)cc1 (stereo not drawn) ?
TEAD-YAP block: inactive; GPR151 ag: 5.8; FBW7 act: inactive; MITF primary: inactive; GPR151 conf act: inactive; GPR119 counter: inactive

Results for COc1ccc(-n2c(SCC(=O)Nc3ccccc3OC)nc3ccsc3c2=O)cc1 ?
TEAD-YAP block: inactive; GPR151 ag: inactive; FBW7 act: inactive; MITF primary: inactive

How did COc1ccc(/C=C(\C#N)c2nc3ccccc3[nH]2)cc1O do in these assays?
TEAD-YAP block: inactive; GPR151 ag: 4.9; FBW7 act: inactive; MITF primary: inactive; GPR151 conf act: inactive; GPR119 counter: inactive

Results for OCCCNc1nccn2c(-c3cccc4cccnc34)cnc12 ?
TEAD-YAP block: inactive; GPR151 ag: inactive; FBW7 act: inactive; MITF primary: inactive
